# Assay results published in the supplement of paper PMC8728848.
# This is one part of a sample in which the strongest signals are shown more often than they occur.
# B1: Sp8391B-bot-388-20-388 (Bacteroides ovatus) (protein)
# chain: GCQNNDENEQHYDNKLFISASNFTKEILFKAGDTNVETGLSVAIAKPEEHDIKVTMSPAPELLSTYKLAYYDETAVLLSEEHYSMPETSTTIKSGSIVSPELPIEFINTGELDIKTTYVLPVTIKSVEGIGVLQSAKTYYYVFRGASLINVVCNISRNRAYPDFKNDSKFNNLTENTMEILFKANSFPNTLNTLMGIESNYLLRIGDATIPNNQLQVATSVNNCTSADLQLESGKWYHVAVAFNKGNVKVYINGVEKLSGSTGKSSVSLGAKHTNEEDGSRCFWVGYSYKDDRYFDGVVSEVRIWNRALTAEEIQATNHFYTIEPESEGLIAYWKFDEGSGTVAKDYSVSGYDLTIEKEPKWESVSLPQ
# What was measured:
# Assay in all cases: glycan array binding signal (z-score within array); higher = stronger binding
# Conditions in all cases: glycan notation: IUPAC condensed, linker removed
# [1] = biological target: Fuc(a1-2)Gal
# Summary of the method: (§1)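 Glycan array data came from 3228 arrays in the Consortium for Functional Glycomics database, and only arrays with an available protein sequence were kept. Glycan names were put into IUPAC-condensed notation, and columns mapping to the same glycan were averaged. The binding signal is a within-array Z-score, averaged across arrays of one protein sequence run at different concentrations or buffers and across linkers. A negative Z-score can be read as non-binding.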
# [2] = biological target: Fuc(a1-2)Gal(b1-3)GlcNAc(b1-2)Man(a1-3)[Fuc(a1-2)Gal(b1-3)GlcNAc(b1-2)Man(a1-6)]Man(b1-4)GlcNAc(b1-4)GlcNAc
# Summary of the method: as §1
# [3] = biological target: Fuc(a1-2)Gal(b1-3)GlcNAc(b1-3)[Gal(b1-4)GlcNAc(b1-6)]Gal(b1-4)Glc
# Summary of the method: as §1
# [4] = biological target: Fuc(a1-2)Gal(b1-3)[Fuc(a1-4)]GlcNAc(b1-3)[Gal(b1-4)GlcNAc(b1-6)]Gal(b1-4)Glc
# Summary of the method: as §1
# [5] = biological target: Fuc(a1-2)Gal6S(b1-3)GlcNAc6S
# Summary of the method: as §1
# [6] = biological target: Fuc(a1-2)[Gal(a1-3)]Gal(b1-4)GlcNAc
# Summary of the method: as §1
# [7] = biological target: Fuc(a1-2)[GalNAc(a1-3)]Gal(b1-3)GlcNAc(b1-2)Man(a1-3)[Fuc(a1-2)[GalNAc(a1-3)]Gal(b1-3)GlcNAc(b1-2)Man(a1-6)]Man(b1-4)GlcNAc(b1-4)GlcNAc
# Summary of the method: as §1
# [8] = biological target: Fuc(a1-2)[GalNAc(a1-3)]Gal(b1-3)GlcNAc(b1-3)GalNAc
# Summary of the method: as §1
# [9] = biological target: Fuc(a1-2)[GalNAc(a1-3)]Gal(b1-4)[Fuc(a1-3)]GlcNAc(b1-3)GalNAc
# Summary of the method: as §1
# [10] = biological target: Fuc(a1-3)[Gal(b1-4)]GlcNAc(b1-6)GalNAc
# Summary of the method: as §1
# [11] = biological target: Gal(a1-3)Gal(b1-3)[Fuc(a1-4)]GlcNAc(b1-2)Man(a1-3)[Gal(a1-3)Gal(b1-3)[Fuc(a1-4)]GlcNAc(b1-2)Man(a1-6)]Man(b1-4)GlcNAc(b1-4)GlcNAc
# Summary of the method: as §1
# [12] = biological target: Gal(a1-3)Gal(b1-4)GlcNAc
# Summary of the method: as §1
# [13] = biological target: Gal(a1-3)Gal(b1-4)[Fuc(a1-3)]GlcNAc
# Summary of the method: as §1
# [14] = biological target: Gal(a1-3)GalNAc
# Summary of the method: as §1
# [15] = biological target: Gal(a1-4)Gal(b1-3)GlcNAc(b1-2)Man(a1-3)[Gal(a1-4)Gal(b1-3)GlcNAc(b1-2)Man(a1-6)]Man(b1-4)GlcNAc(b1-4)GlcNAc
# Summary of the method: as §1
# [16] = biological target: Gal(b1-3)GalNAc(b1-4)Gal(b1-4)Glc
# Summary of the method: as §1
# [17] = biological target: Gal(b1-3)GlcNAc(b1-2)Man(a1-3)[Gal(b1-3)GlcNAc(b1-2)Man(a1-6)]Man(b1-4)GlcNAc(b1-4)GlcNAc
# Summary of the method: as §1
# [18] = biological target: Gal(b1-3)GlcNAc(b1-3)Gal(b1-4)Glc
# Summary of the method: as §1
# [19] = biological target: Gal(b1-3)GlcNAc(b1-3)Gal(b1-4)[Fuc(a1-3)]GlcNAc(b1-6)[Gal(b1-3)GlcNAc(b1-3)]Gal(b1-4)Glc
# Summary of the method: as §1
# [20] = biological target: Gal(b1-3)[Neu5Ac(a2-6)]GalNAc
# Summary of the method: as §1
# [21] = biological target: Gal(b1-3)[Neu5Ac(a2-6)]GlcNAc(b1-4)Gal(b1-4)Glc
# Summary of the method: as §1
# [22] = biological target: Gal(b1-4)GlcNAc(b1-2)Man(a1-3)[Gal(b1-4)GlcNAc(b1-2)Man(a1-6)][GlcNAc(b1-4)]Man(b1-4)GlcNAc(b1-4)[Fuc(a1-6)]GlcNAc
# Summary of the method: as §1
# [23] = biological target: Gal(b1-4)GlcNAc(b1-3)Gal(b1-4)GlcNAc(b1-3)Gal(b1-4)GlcNAc(b1-2)Man(a1-3)[Gal(b1-4)GlcNAc(b1-3)Gal(b1-4)GlcNAc(b1-3)Gal(b1-4)GlcNAc(b1-2)Man(a1-6)]Man(b1-4)GlcNAc(b1-4)GlcNAc
# Summary of the method: as §1
# [24] = biological target: Gal(b1-4)GlcNAc(b1-3)Gal(b1-4)GlcNAc(b1-3)Gal(b1-4)GlcNAc(b1-3)Gal(b1-4)GlcNAc(b1-2)Man(a1-3)[Gal(b1-4)GlcNAc(b1-3)Gal(b1-4)GlcNAc(b1-3)Gal(b1-4)GlcNAc(b1-3)Gal(b1-4)GlcNAc(b1-2)Man(a1-6)]Man(b1-4)GlcNAc(b1-4)GlcNAc
# Summary of the method: as §1
# [25] = biological target: Gal(b1-4)GlcNAc(b1-3)Gal(b1-4)GlcNAc(b1-3)Gal(b1-4)GlcNAc(b1-3)Gal(b1-4)GlcNAc(b1-2)[Gal(b1-4)GlcNAc(b1-3)Gal(b1-4)GlcNAc(b1-3)Gal(b1-4)GlcNAc(b1-3)Gal(b1-4)GlcNAc(b1-6)]Man(a1-6)[Gal(b1-4)GlcNAc(b1-3)Gal(b1-4)GlcNAc(b1-3)Gal(b1-4)GlcNAc(b1-3)Gal(b1-4)GlcNAc(b1-2)Man(a1-3)]Man(b1-4)GlcNAc(b1-4)[Fuc(a1-6)]GlcNAc
# Summary of the method: as §1
# [26] = biological target: Gal(b1-4)GlcNAc(b1-3)Gal(b1-4)GlcNAc(b1-3)Gal(b1-4)GlcNAc(b1-3)Gal(b1-4)GlcNAc(b1-3)Gal(b1-4)GlcNAc(b1-2)[Gal(b1-4)GlcNAc(b1-3)Gal(b1-4)GlcNAc(b1-3)Gal(b1-4)GlcNAc(b1-3)Gal(b1-4)GlcNAc(b1-3)Gal(b1-4)GlcNAc(b1-6)]Man(a1-6)[Gal(b1-4)GlcNAc(b1-3)Gal(b1-4)GlcNAc(b1-3)Gal(b1-4)GlcNAc(b1-3)Gal(b1-4)GlcNAc(b1-3)Gal(b1-4)GlcNAc(b1-2)Man(a1-3)]Man(b1-4)GlcNAc(b1-4)[Fuc(a1-6)]GlcNAc
# Summary of the method: as §1
# [27] = biological target: Gal(b1-4)GlcNAc(b1-3)[Fuc(a1-3)GlcNAc(b1-6)]Gal(b1-4)Glc
# Summary of the method: as §1
binder,measurement,setting,value
B1,glycan array binding signal (z-score),[1],-0.522
same,glycan array binding signal (z-score),[2],2.69
same,glycan array binding signal (z-score),[3],-0.322
same,glycan array binding signal (z-score),[4],1.29
same,glycan array binding signal (z-score),[5],-0.154
same,glycan array binding signal (z-score),[6],-0.199
same,glycan array binding signal (z-score),[7],0.439
same,glycan array binding signal (z-score),[8],-0.474
same,glycan array binding signal (z-score),[9],-0.673
same,glycan array binding signal (z-score),[10],4.03
same,glycan array binding signal (z-score),[11],8.13
same,glycan array binding signal (z-score),[12],-0.489
same,glycan array binding signal (z-score),[13],-0.616
same,glycan array binding signal (z-score),[14],-0.069
same,glycan array binding signal (z-score),[15],2.6
same,glycan array binding signal (z-score),[16],0.437
same,glycan array binding signal (z-score),[17],3.77
same,glycan array binding signal (z-score),[18],0.105
same,glycan array binding signal (z-score),[19],12.8
same,glycan array binding signal (z-score),[20],-0.208
same,glycan array binding signal (z-score),[21],-0.044
same,glycan array binding signal (z-score),[22],-0.897
same,glycan array binding signal (z-score),[23],2.45
same,glycan array binding signal (z-score),[24],2.49
same,glycan array binding signal (z-score),[25],-0.629
same,glycan array binding signal (z-score),[26],-0.112
same,glycan array binding signal (z-score),[27],0.415
